Compound activity as filed in PubChem BioAssay.
The list is not random: actives were taken first. Their share in the collection is about 9%.
HPGD inh = qHTS Assay for Inhibitors of HPGD (15-Hydroxyprostaglandin Dehydrogenase); 15-hydroxyprostaglandin dehydrogenase [NAD(+)] (Homo sapiens), P15428; purified HPGD, NADH fluorescence kinetic, PGE2 substrate; Potency, µM, inactives show at the highest dose activity change, negative = inhibition, hits mostly inhibitors; actives 4.3% (n = 150,000)
Target sequence (P15428 whole entry, looked up): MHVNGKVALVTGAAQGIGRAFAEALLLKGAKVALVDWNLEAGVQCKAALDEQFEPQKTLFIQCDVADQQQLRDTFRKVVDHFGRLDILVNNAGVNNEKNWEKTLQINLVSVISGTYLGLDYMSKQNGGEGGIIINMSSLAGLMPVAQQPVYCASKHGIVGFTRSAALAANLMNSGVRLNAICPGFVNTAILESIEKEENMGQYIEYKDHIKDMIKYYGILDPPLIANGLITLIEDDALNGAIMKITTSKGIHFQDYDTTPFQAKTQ
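20 nM HPGD preincubated 15 min at room temperature with compound in 50 mM Tris-HCl pH 8, 0.01% Tween 20. Started with 1 mM NAD+ and 30 uM prostaglandin E2; NADH fluorescence (360/450 nm) read 5 times over 30-s intervals, last minus first.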
Luc counter = Counterscreen for Luciferase (Kinase-Glo TM) Inhibition. Luciferin 4-monooxygenase (Photuris pensylvanica), Q27757. Kinase-Glo luciferase, ATP luminescence, 8 min. Potency, µM (highest dose often 38.3 µM), without a hit: top-dose activity change, negative = inhibition, actives largely listed as inhibitors. actives 0.28% (n = 200,000); active means well fitted curve in the direction sought with a large enough effect; inconclusive means small, poorly fitted or top-dose-only effect, or another doubt; inactive means no such curve, though single readings can be large; an effect the other way counts as inactive or inconclusive; further: nearly all actives have a fitted effect of over 60% in size
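Inhibition of Kinase-Glo luciferase light generation was assessed at 10 uM ATP in pH 7.2 imidazole buffer, with luminescence measured after eight minutes at ambient temperature.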
LMNA splice mod = qHTS Assay for Modulators of Lamin A Splicing; HeLa LMNA splicing GFP/RFP minigene ratio, 48 h; Potency, µM (doses to about 46.1 µM), inactives show at the highest dose ratio change, negative = inhibition, usual class: inhibitors; actives 0.01% (n = 200,000); AID 1487, 2009; active means well fitted inhibition curve with a large enough effect in the signal ratio, with a control signal flat, not every such curve was filed as active; inconclusive means small, poorly fitted or top-dose-only effect, or effect the other way, or a change in a side signal; the % refers to the signal ratio
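Read-out is the ratio of GFP to DsRed2 object intensity, acquired by 488 nm laser-scanning cytometry on HeLa lamin A-EGFP minigene reporter cells. Compound incubation 48 hrs at 37 °C in Opti-MEM with 2% FBS; DMSO 0.5% final.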
ALDH1A1 block = qHTS Assay for Inhibitors of Aldehyde Dehydrogenase 1 (ALDH1A1). Purified ALDH1A1, NADH fluorescence, propionaldehyde substrate. actives 7.3% (n = 220,000). Aldehyde dehydrogenase 1A1 (Homo sapiens), P00352. Potency, µM (highest dose often 75.3 µM), for inactives: at the highest dose activity, negative = inhibition, actives largely listed as inhibitors;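 further: plate controls were no enzyme wells and a reference inhibitor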
Target sequence (P00352 whole entry, looked up): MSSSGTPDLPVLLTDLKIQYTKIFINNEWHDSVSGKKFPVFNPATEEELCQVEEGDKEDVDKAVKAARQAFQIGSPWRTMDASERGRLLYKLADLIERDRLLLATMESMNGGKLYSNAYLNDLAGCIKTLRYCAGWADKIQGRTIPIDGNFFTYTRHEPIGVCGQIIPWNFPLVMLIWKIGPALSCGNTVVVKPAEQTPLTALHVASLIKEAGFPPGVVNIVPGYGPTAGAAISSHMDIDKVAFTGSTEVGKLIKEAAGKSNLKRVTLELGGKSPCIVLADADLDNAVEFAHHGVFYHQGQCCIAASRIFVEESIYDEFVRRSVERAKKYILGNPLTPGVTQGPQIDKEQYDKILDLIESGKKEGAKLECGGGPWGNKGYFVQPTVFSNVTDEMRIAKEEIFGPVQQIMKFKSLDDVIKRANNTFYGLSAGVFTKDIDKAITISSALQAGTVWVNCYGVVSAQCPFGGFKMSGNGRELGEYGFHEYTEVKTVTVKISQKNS
IMPase Li cell = qHTS Assay for Identifying the Cell-Membrane Permeable IMPase Inhibitors: Potentiation with Lithium | Potency, µM (highest dose often 59.4 µM), for the others: at the top dose activity, negative = IMPase inhibition, actives largely listed as inhibitors | AID 1457, 2008 | actives 0.35% (n = 210,000) | CHO-M1 cells, IP1 TR-FRET (IP-One), carbachol + lithium; active means well fitted curve in the direction sought with a large enough effect; inconclusive means small, poorly fitted or top-dose-only effect, or another doubt; inactive means no such curve, though single readings can be large; an effect the other way counts as inactive or inconclusive;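 further: IP1 builds up when IMPase is blocked and the TR-FRET signal falls; plate controls were basal vehicle for no effect and high inhibitor control for full effect; nearly all actives have a fitted effect of over 50% in size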
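Steps: plate 2000 CHO-M1 cells per well and culture 16–30 h; add compound and lithium; incubate 30 min, 37C; add d2-IP1 tracer and Eu cryptate anti-IP1 antibody in lysis buffer; read after 10 min at room temperature.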
* marks the source's active call; other numbers are inactive results; ? = inconclusive; / = not tested or not shown; [ ] = remark or other dose. Unless noted, the call rests on the fitted dose curve; in most records, active means well fitted inhibition curve with a large enough effect (not every such curve was filed as active); inconclusive means small, poorly fitted or top-dose-only effect, or another doubt; inactive means no such curve, though single readings can be large or run the other way. Unless noted, on the % scale 0 is the no-effect control and ±100 the full control effect; potency means the concentration at half of the fitted maximal effect.

SMILES	HPGD inh	Luc counter	LMNA splice mod	ALDH1A1 block	IMPase Li cell
CC1=C(/C=C/C(C)=C/C=C/C(C)=C\CO)C(C)(C)CCC1	/	/	/	25µM*	5%
Cc1nn(-c2ccccc2)c2c1C1(C(=O)N3c4c(cccc41)C(C)CC3(C)C)C(C#N)=C(N)O2 (stereo not given)	-27%	-6%	-8%	0.25µM*	48%[38.3 µM]
O=c1c2c(n3cnnc3n1-c1ccccc1)-c1ccccc1CC21CCCC1	-7%	7%	-10%	?	-1%
COc1ccc(CC(=O)Nc2ncc([N+](=O)[O-])s2)cc1OC	/	-1%	?	20µM*	6%
CCOCCOC(=O)c1ccc(-n2cncn2)nc1	-15%	0%	21%	-2%	48%[38.3 µM]
COc1ccc(NC(=O)c2nn(C)cc2[N+](=O)[O-])cc1	/	/	/	1%	/
CCc1ccc2[nH]c(=O)c(CN(Cc3ccco3)S(=O)(=O)c3ccc4c(c3)OCCO4)cc2c1	?	14%	22%	?	11µM*
Cc1nc(NCC2CCCO2)c2nnn(Cc3c(F)cccc3Cl)c2n1 (stereo not given)	/	2%	?	?	2%
Cn1nnc2cc(C(=O)N3CCSCC3)ccc21	1.6µM*	0%	7%	6%	14%[38.3 µM]
COC(=O)Nc1ccc(OC)c(OC)c1	-15%	-1%	-1%	5%	1%[38.3 µM]
Cc1cc(C)nc(-n2nc(C)cc2NC(=O)CNCc2ccccc2)n1	-11%	-7%	-1%	8.9µM*	4%[38.3 µM]
C/C(=N\Nc1ccc(C(F)(F)F)cn1)c1ccncc1	/	0%	?	28%	5%
Cn1c(SCCCC(=O)c2ccc(Br)cc2)nnc1-c1ccncc1	18µM*	-4%	?	7%	27%[38.3 µM]
Cc1ccc(Cl)cc1NC(=O)CSC(N)=O	-7%	3%	2%	1.6µM*	52%[38.3 µM]
O=C(CSc1nc2nc3c(cc2c(=O)n1-c1ccccc1)CCCC3)Nc1ccccc1	-24%	-4%	-8%	?	5%
Oc1ccccc1/C=N/NC(=S)NC1CC2C=CC1C2 (stereo not given)	/	/	?	25µM*	/
CCCCc1nn2c(=O)cc(COC(=O)c3ccccc3NC(=O)c3ccccc3OC)nc2s1	/	/	-5%[46 µM]	/	/
O=C(Nc1ccc2nc(SCC(=O)N3CCCc4ccccc43)sc2c1)c1cccc(Cl)c1	/	/	-5%[46 µM]	/	/
COCCNC(=S)Nc1ccc([N+](=O)[O-])cc1C	/	6%	/	?	-4%
CCn1c(COc2ccc(C)cc2)nc2ccccc21	/	-10%	/	-3%	28%
O=C(CCN1C(=O)COc2ccccc21)NCCC1=CCCCC1	-13%	-2%	-11%	32µM*	14%[38.3 µM]
CC(C)(O)C(=O)NNC(=S)Nc1cccc(C(F)(F)F)c1	/	1%	?	?	8%
CC1Cc2ccccc2N1CC(=O)Nc1ccc(Cl)c(S(=O)(=O)N(C)C)c1 (stereo not given)	/	5%	0%[9.22 µM]	?	5%
CC(C)(C)c1cc(NC(=O)COC(=O)c2ccc3c(=O)n4c(nc3c2)CCC4)n(-c2ccccc2)n1	-23%	-2%	-9%	4µM*	37%[38.3 µM]
COc1cc(C2C(C(=O)c3ccco3)=C(O)C(=O)N2c2cc(C)on2)cc(Br)c1O (stereo not given)	2%	1%	5%	3%	3%[38.3 µM]
SMILES	HPGD inh	Luc counter	LMNA splice mod	ALDH1A1 block	IMPase Li cell
FC(F)(F)c1cccc(NC(=S)Nc2ccc(Cl)c(Cl)c2)c1	/	/	/	13µM*	/
COc1ccc2c(c1OC)C(=O)N1N=C(c3ccc(Cl)cc3)CC21 (stereo not given)	-26%	-3%	-15%	11µM*	24%
CC(C)c1nnc(NC(=O)C2c3ccccc3Oc3ccccc32)s1	-7%	5%	-29%	?	39%[38.3 µM]
COc1ccc(-n2c(Cc3ccccc3)nnc2SCC(=O)N2CCCc3ccccc32)cc1	-17%	1%	1%	11µM*	17%
COc1ccc(CN2C(=O)NC(C)(c3ccc(C)cc3)C2=O)cc1F (stereo not given)	/	0%	-16%[46 µM]	0.35µM*	21%
Cc1ccc(C)c(NC(=S)NNC(=O)c2csc(C)c2C)c1	-6%	0%	0%	-9%	0%
CCOC(=O)N1CCC(NC(=O)c2ccc3c(Cl)c4c(nc3c2)CCCC4)CC1	-13%	-5%	?	?	-11%
O=C(c1cccc(F)c1)N1CCC2(CC1)CCN(c1ncccn1)CC2	-12%	-3%	/	-3%	-4%
CC(C)(CO)NCC(O)Cn1cc(C=O)c2ccccc21 (stereo not given)	/	4%	/	-6%	-7%
CC(C)c1cc(-c2n[nH]c(=S)n2Cc2ccccc2)cs1	?	-4%	0%	2µM*	-7%[38.3 µM]
c1ccc(Cc2nnc(-c3ccccc3)o2)cc1	7.9µM*	-6%	19%	-2%	-1%[38.3 µM]
Cc1cc(C)c(S(=O)(=O)c2ccccc2)c(N2CCOCC2)n1	/	-1%	0%[9.22 µM]	0%	3%
O=C(COc1ccccc1C(=O)O)Nc1nc2ccc([N+](=O)[O-])cc2s1	/	/	?	-3%	/
O=c1cc(CSc2nnc(-c3ccccc3)o2)c2ccccc2[nH]1	7.9µM*	0%	-2%	3%	7%
FC(F)(F)c1nnc2c(Sc3ccccc3)nc3ccc(Cl)cc3n12	-11%	-4%	?	?	-16%[38.3 µM]
CC(C)N(Cc1nc(-c2ccccc2)no1)C(=O)c1ccc(Cl)cc1	-10%	0%	?	0%	14%[38.3 µM]
CC(=O)Oc1ccc2c(=O)c(N3C(=O)c4ccccc4C3=O)c(C)oc2c1	25µM*	-3%	-6%	-4%	-8%
CC(NC(=S)Nc1ccc(Cl)cc1)C(c1ccccc1)N1CCOCC1 (stereo not given)	-1%	-1%	-6%	-2%	9%
O=C1COc2cc(S(=O)(=O)NCc3ccco3)c(Cl)cc2N1	/	/	-5%[46 µM]	/	/
O=C(NCCc1nc2ccccc2[nH]1)c1ccc([N+](=O)[O-])cc1	/	/	/	5%	/
CCOCCCNS(=O)(=O)c1ccc(NC(=O)Cc2c(F)cccc2Cl)cc1	/	/	/	?	4%
O=C(CSc1nc2[nH]ncc2c(=O)[nH]1)NCCc1ccccc1	/	0%	22%[9.22 µM]	0%	1%
O=C1C2C(C(=O)N1/N=C/c1ccco1)C1C=CC2C12CC2 (stereo not given)	-15%	-1%	-2%	10µM*	19%
O=[N+]([O-])c1ccc(Nc2nc(Cl)nc(NCCO)n2)cc1	/	-1%	/	3%	-8%
